Measured values reported in PubChem BioAssay (NCI).
This is part of a sample that, as a whole, favours compounds with a hit. Of some 79,000 tested, about 15% had one in any assay. Activity calls are given as the source filed them. Cut-off read from the data, not from the text of the source: active = growth inhibition above about 70%; inactive = the rest. Where a SMILES comes first, the peptide text is derived from it. The star is where a group is joined. Boc = CC(C)(C)OC(=O)*; OBn = c1ccc(CO*)cc1

Key:
[1] = NCI Yeast Anticancer Drug Screen. Data for the rad50 strain (AID 155);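 note: 0% = growth of vehicle-only cultures of the same strain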; details: S. cerevisiae rad50 strain growth inhibition; at 50.0 µM; stronger effect = higher value
In short: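 A DNA repair-deficient yeast mutant serves as the test organism; compound-induced growth inhibition is calculated against vehicle-treated cells.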

[2] = NCI Yeast Anticancer Drug Screen. Data for the mec2-1 strain (AID 157); details: S. cerevisiae mec2-1 strain, at 50.0 µM, stronger effect = higher value
In short: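 Readout is yeast growth inhibition, normalised to vehicle-treated controls, in the mec2-1 strain exposed to compound.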

[3] = NCI Yeast Anticancer Drug Screen. Data for the sgs1 mgt1 strain (AID 161);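 note: 0% = growth of cultures given vehicle only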; details: S. cerevisiae sgs1 mgt1 strain, at 50.0 µM, stronger effect = higher value
In short: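 Compounds are added to genetically altered yeast, and growth is compared with cultures given vehicle alone to give percent inhibition.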

[4] = NCI Yeast Anticancer Drug Screen. Data for the cln2 rad14 strain (AID 165);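 note: 0% = growth equal to vehicle treated cultures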; details: S. cerevisiae cln2 rad14 strain, at 50.0 µM, stronger effect = higher value
In short: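 Relative to vehicle controls, growth inhibition of compound-treated cln2 rad14 yeast was recorded.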

[5] = NCI Yeast Anticancer Drug Screen. Data for the bub3 strain (AID 167); details: S. cerevisiae bub3 mutant strain, at 50.0 µM, stronger effect = higher value
In short: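 Inhibition values come from growth of compound-treated mutant yeast normalised to vehicle-treated controls.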

[6] = NCI Yeast Anticancer Drug Screen. Data for the mlh1 rad18 strain (AID 175); details: S. cerevisiae mlh1 rad18 strain growth inhibition; at 50.0 µM; stronger effect = higher value
In short: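 Test agents were incubated with a yeast strain of defined genotype (DNA damage repair defect). Inhibition of growth was derived by comparison with vehicle-exposed cultures.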

Row | Compound | growth inhibition [1] | growth inhibition [2] | growth inhibition [3] | growth inhibition [4] | growth inhibition [5] | growth inhibition [6]
1 | CCC1(CC)SCc2nc3ccccc3n21 | 23% (inactive) | 18.2% (inactive) | 58.3% (inactive) | 29.3% (inactive) | 58.8% (inactive) | 42.3% (inactive)
2 | COc1ccc2c(c1OC)C1CCCCC1SCC2=O (configuration not stated) | 14.4% (inactive) | 6.85% (inactive) | 0.7% (inactive) | 5.75% (inactive) | 12.5% (inactive) | -16.4% (inactive)
3 | CC(C)CC(NC(=O)OC(C)(C)C)C(=O)NC(CCC(=O)OCc1ccccc1)C(N)=O (stereo not drawn) (Boc-Leu-Glu(OBn)-NH2; configuration not given here) | 19.1% (inactive) | -8.9% (inactive) | 8.65% (inactive) | 19.9% (inactive) | 24.4% (inactive) | 4.65% (inactive)
4 | COc1ccc(C2=C(C#N)C(=C(C#N)C#N)NC(N)=C2C#N)cc1 | -11.1% (inactive) | -1.25% (inactive) | -21.8% (inactive) | -4.75% (inactive) | -19.4% (inactive) | -17.4% (inactive)
5 | CCOc1ccc(Nc2nc(N)nc(N)c2N)cc1 | 2.85% (inactive) | 10.8% (inactive) | -8.95% (inactive) | -13.7% (inactive) | -20.4% (inactive) | 3.8% (inactive)
6 | OCc1ccc2ccccc2n1 | 24% (inactive) | -1.2% (inactive) | 21.6% (inactive) | -1.55% (inactive) | 12.7% (inactive) | 31.1% (inactive)
7 | CCCS(=O)(=O)CCC(=O)c1cccs1 | -0.05% (inactive) | -12.1% (inactive) | -8.4% (inactive) | -19% (inactive) | -1.85% (inactive) | 5.95% (inactive)
8 | COc1ccc2occc2c1 | 0% (inactive) | -1.55% (inactive) | -17.7% (inactive) | 2.7% (inactive) | -0.75% (inactive) | 10.1% (inactive)
9 | CCC(CO)NC(=O)/C=C/c1ccccc1Cl (configuration not stated) | 7% (inactive) | 14.4% (inactive) | 1.55% (inactive) | 2.3% (inactive) | -0.7% (inactive) | 10.5% (inactive)
10 | Nc1nc2nc3c(nc2c(=O)[nH]1)CN(c1ccc(C(=O)O)cc1)C3=O | 19.4% (inactive) | 5.6% (inactive) | -5.05% (inactive) | -7.45% (inactive) | 14.7% (inactive) | 11.4% (inactive)
11 | N=C1C=CC2C(=Nc3ccccc3[N+]2=O)N1Cc1ccncc1 (configuration not stated) | -2.9% (inactive) | 1.3% (inactive) | -6% (inactive) | 1.45% (inactive) | 7.55% (inactive) | 22.8% (inactive)
12 | COc1cc(N=Nc2c(Cl)cc([N+](=O)[O-])cc2Cl)c(OC)cc1N=Nc1ccc(N)nc1N | 23.4% (inactive) | 28% (inactive) | 7.05% (inactive) | 5.9% (inactive) | 3.85% (inactive) | 9.45% (inactive)
13 | Cc1ccc(S(=O)(=O)NC(=O)c2ncn(C3OC(CO)C(O)C3O)c2N)cc1 (configuration not stated) | -5.15% (inactive) | 10.8% (inactive) | 12.7% (inactive) | 15.1% (inactive) | 1.5% (inactive) | 1.55% (inactive)
14 | O=C1C=CC(=O)C2C1C21C2CCCC(C2)C2CCCC1C2 (configuration not stated) | -11.2% (inactive) | 16.3% (inactive) | 4.05% (inactive) | -23% (inactive) | -0.65% (inactive) | 20.1% (inactive)
15 | CN(C)C(=O)c1cccc([N+](=O)[O-])c1 | 1% (inactive) | -3.5% (inactive) | -4.65% (inactive) | 2.65% (inactive) | 13.2% (inactive) | 31.9% (inactive)
16 | CCCCC[N+](CCCCC)(CCCCC)CCCCC | -10.8% (inactive) | -16.4% (inactive) | -27.4% (inactive) | 8.4% (inactive) | 14% (inactive) | -13.5% (inactive)
17 | COc1ccc2c(c1)N1CCc3cc(OC)c(OC)cc3C1C2 (configuration not stated) | 15.8% (inactive) | -5.15% (inactive) | 25.2% (inactive) | 9.5% (inactive) | 25% (inactive) | 34.4% (inactive)
18 | c1ccc2nc(N3CCCC3)c(N3CCCC3)nc2c1 | -8.75% (inactive) | -12.6% (inactive) | -10.7% (inactive) | -21.4% (inactive) | 57.8% (inactive) | -4.85% (inactive)
19 | O=[N+]([O-])c1ccc(N/N=C2/C(=C/c3cccc4ccccc34)CCc3ccccc32)c([N+](=O)[O-])c1 | -13.6% (inactive) | -16.3% (inactive) | -20.8% (inactive) | -32.5% (inactive) | 37.5% (inactive) | -19.6% (inactive)

Row | Compound | growth inhibition [1] | growth inhibition [2] | growth inhibition [3] | growth inhibition [4] | growth inhibition [5] | growth inhibition [6]
20 | Cc1ccc2c(c1)C1(c3ccc(Cl)c(Cl)c3)Oc3ccc(C)cc3C(c3ccc(Cl)c(Cl)c3)(O2)O1 | 4.1% (inactive) | 5.15% (inactive) | -6.7% (inactive) | 2.15% (inactive) | 3.65% (inactive) | -3% (inactive)
21 | CCCNC(=S)N/N=C/c1cccc(C)n1 | -23.3% (inactive) | -26.1% (inactive) | 2.15% (inactive) | 15.2% (inactive) | 24.2% (inactive) | -12% (inactive)
22 | CN(C)N1C(=O)c2ccccc2NC1c1ccccc1 (configuration not stated) | -19.2% (inactive) | -1.35% (inactive) | 29.6% (inactive) | 2% (inactive) | 18.9% (inactive) | 5.15% (inactive)
23 | CSc1c(C(=O)Nc2ccc(C)cc2)c(N)nn1-c1ccccc1 | 20.8% (inactive) | -12.3% (inactive) | 20.4% (inactive) | 12.8% (inactive) | 4.35% (inactive) | 2.7% (inactive)
24 | Cc1nc2ccccc2nc1C1=C(O)c2ccccc2CC1=O | 0.85% (inactive) | 8.6% (inactive) | 10.1% (inactive) | -71.2% (inactive) | -10.2% (inactive) | 1.35% (inactive)
25 | O=C(O)C(Cc1ccccc1)c1ccc(Cl)cc1 (configuration not stated) | 38.1% (inactive) | 27.3% (inactive) | 43.1% (inactive) | 20.6% (inactive) | 41.8% (inactive) | 25.9% (inactive)
26 | O=C(C(O)c1ccccc1)N1CCCCC1 (configuration not stated) | 32.6% (inactive) | 14.2% (inactive) | -2.95% (inactive) | 9.85% (inactive) | 4.3% (inactive) | 21.6% (inactive)
27 | O=C1Nc2cc(Cl)ccc2N=CC1NC(=O)C(c1ccccc1)c1ccccc1Cl (configuration not stated) | -33.1% (inactive) | -11.6% (inactive) | -6.15% (inactive) | -15.9% (inactive) | -6.8% (inactive) | -17.8% (inactive)
28 | CC(=O)OCCS(=O)(=O)c1c(Cl)c(Cl)c(Cl)c(Cl)c1Cl | 95.7% (active) | 97.4% (active) | 98.9% (active) | 93.8% (active) | 95.7% (active) | 97.8% (active)
29 | OC(c1ccccc1)(c1ccccc1)c1ccccc1C(O)(c1ccccc1)c1ccccc1 | 12.2% (inactive) | 1% (inactive) | 4.6% (inactive) | 10.8% (inactive) | -4.65% (inactive) | 12.8% (inactive)
30 | COC(=O)c1cc(-c2ccc(OC)cc2)[nH]c(=O)c1C#N | 20.2% (inactive) | 21.1% (inactive) | 31.2% (inactive) | 20.4% (inactive) | 26.1% (inactive) | 27.9% (inactive)
31 | CC1=CC[N+](C)(C)C(C(N)=O)C1 (configuration not stated) | -5% (inactive) | -12.8% (inactive) | -17.2% (inactive) | 9.95% (inactive) | 20.9% (inactive) | -18.1% (inactive)
32 | O=C(Cc1nc2ccccc2o1)C(=O)Nc1ccc(Cl)cc1Cl | 10.7% (inactive) | -4.6% (inactive) | 0.8% (inactive) | 17.1% (inactive) | -15.7% (inactive) | 16.2% (inactive)
33 | CCOC(=O)C1SC(=S)N(c2ccccc2)C1N (configuration not stated) | -3.75% (inactive) | 14.6% (inactive) | 39.8% (inactive) | -11.6% (inactive) | -4.45% (inactive) | 11.8% (inactive)
34 | CNc1cccc2c1C(C)C[C@]1(C)C(=O)Nc3ccccc3[C@H]21 (some centres not stated) | -36.5% (inactive) | -19.7% (inactive) | -22.6% (inactive) | -31.1% (inactive) | -35.8% (inactive) | -80.3% (inactive)
35 | CC1(C)C[C@H](OC2CCCCO2)[C@H]2O[C@@]2(C)C1 (some centres not stated) | 10.8% (inactive) | 4.3% (inactive) | -29.8% (inactive) | 1.1% (inactive) | 18.4% (inactive) | 3.95% (inactive)
36 | CCO/C=C1/N=C(c2cccc3ccccc23)OC1=O | 3.15% (inactive) | -1.5% (inactive) | 5.7% (inactive) | -64.2% (inactive) | -1.85% (inactive) | 5.55% (inactive)
37 | O=c1n(-c2ccccc2)c(=O)n2n1C1C3C4C5C1C5C2C43 (configuration not stated) | -8.4% (inactive) | 8.95% (inactive) | 12.3% (inactive) | 5.85% (inactive) | 5% (inactive) | 12.8% (inactive)
